Outcome and AC50 data for five compounds are collected here from PubChem BioAssay (EPA / NIEHS).

What is called AC50 is the midpoint of the concentration-response curve, whichever way the signal moves.

Each structure is given as a SMILES string. Results filed as inconclusive are left out. The source made the active and inactive calls. Rule for the calls, unless noted: active = hit-call score of the fitted dose curve at least 0.9, where 1 is the maximum; inactive = score below 0.9.

Experiment [1] is described as follows: ATG_Hpa5_TRANS: Attagene TRANS-FACTORIAL HepG2 Assay for human GAL4-Hpa5 Hepatocyte Transcription Factor Basal Promoter (AID 2282975; active = hit-call score of the fitted dose curve at least 0.9, where 1 is the maximum;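 note: hits are increases in reporter mRNA over DMSO baseline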). The conditions noted are these: HepG2 Attagene GAL4-Hpa5 transcription reporter. A digest of the protocol:
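Basal-promoter GAL4 background control within the HepG2 trans-factorial panel of transiently transfected reporter units. Reporter mRNA is measured 24 h after dosing by RT-PCR and capillary electrophoresis, fitted for gain of signal versus DMSO.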

Experiment [2] can be described thus: ATG_GAL4_TRANS: Attagene TRANS-FACTORIAL HepG2 Assay for GAL4 (Internal Marker) (AID 2282976; active = hit-call score of the fitted dose curve at least 0.9, where 1 is the maximum). As to conditions: HepG2 Attagene TRANS GAL4 internal marker reporter. A digest of the protocol: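 In transfected human HepG2 liver cells dosed 24 h, GAL4 reporter mRNA serves as a baseline marker. Detection by RT-PCR with fluorescent capillary electrophoresis, activity fitted upward relative to DMSO.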

Experiment [3] has as its target Oxysterols receptor LXR-alpha (Homo sapiens) (UniProt Q13133). In words: ATG_LXRa_TRANS: Attagene TRANS-FACTORIAL HepG2 Assay for human Liver X Receptor alpha (LXRa) (AID 2282980; active = hit-call score of the fitted dose curve at least 0.9, where 1 is the maximum). As to conditions: HepG2 Attagene TRANS reporter, LXRa transactivation. In short, it runs like this:
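Chemical-induced reporter mRNA measured by RT-PCR with fluorescent labelling and capillary electrophoresis after 24 h dosing of transiently transfected HepG2 cells expressing exogenous NR-Gal4 chimeras; increases scored against DMSO baseline.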

Experiment [4] deals with Oxysterols receptor LXR-beta (Homo sapiens) (UniProt P55055). In words: ATG_LXRb_TRANS: Attagene TRANS-FACTORIAL HepG2 Assay for human Liver X Receptor beta (LXRb) (AID 2282981; active = hit-call score of the fitted dose curve at least 0.9, where 1 is the maximum). As to conditions: HepG2 Attagene TRANS GAL4-LXRb reporter, mRNA. A digest of the protocol: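 HepG2 cells transiently transfected with GAL4-UAS reporter units for chimeric NR-Gal4 proteins, dosed for 24 h. Reporter transcripts measured by RT-PCR and capillary electrophoresis; gain-of-signal fitting relative to DMSO.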
Chain of Oxysterols receptor LXR-beta (Homo sapiens) (P55055 whole entry, looked up, the tested form may be a part): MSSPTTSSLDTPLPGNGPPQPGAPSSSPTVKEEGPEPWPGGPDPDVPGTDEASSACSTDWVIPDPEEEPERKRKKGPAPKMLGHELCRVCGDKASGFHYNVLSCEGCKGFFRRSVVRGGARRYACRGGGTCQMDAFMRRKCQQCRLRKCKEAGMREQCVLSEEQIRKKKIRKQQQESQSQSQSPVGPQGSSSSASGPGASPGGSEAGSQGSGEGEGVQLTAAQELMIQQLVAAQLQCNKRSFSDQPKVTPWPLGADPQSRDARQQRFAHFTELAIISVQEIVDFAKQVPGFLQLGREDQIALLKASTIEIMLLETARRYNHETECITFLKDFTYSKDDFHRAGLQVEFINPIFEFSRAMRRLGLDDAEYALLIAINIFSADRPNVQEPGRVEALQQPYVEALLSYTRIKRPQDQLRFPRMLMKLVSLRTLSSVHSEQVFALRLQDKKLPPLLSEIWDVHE

The target of experiment [5] is Transcriptional activator Myb (Homo sapiens) (UniProt P10242). In words: ATG_Myb_CIS: Attagene CIS-FACTORIAL HepG2 Assay for human Myeloblastosis (Myb) Proto-Oncogene Transcription Factor (AID 2282986). The conditions noted are these: HepG2 Attagene CIS-FACTORIAL Myb reporter transcription; actives raise or lower the signal. A digest of the protocol: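 Endogenous transcription factor activity at a Myb-responsive cis element is reported in human liver HepG2 cells after 24 h chemical treatment. Reporter mRNA is detected by RT-PCR and capillary electrophoresis fluorescence, with DMSO as baseline.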
Chain of Transcriptional activator Myb (Homo sapiens) (P10242 whole entry, looked up): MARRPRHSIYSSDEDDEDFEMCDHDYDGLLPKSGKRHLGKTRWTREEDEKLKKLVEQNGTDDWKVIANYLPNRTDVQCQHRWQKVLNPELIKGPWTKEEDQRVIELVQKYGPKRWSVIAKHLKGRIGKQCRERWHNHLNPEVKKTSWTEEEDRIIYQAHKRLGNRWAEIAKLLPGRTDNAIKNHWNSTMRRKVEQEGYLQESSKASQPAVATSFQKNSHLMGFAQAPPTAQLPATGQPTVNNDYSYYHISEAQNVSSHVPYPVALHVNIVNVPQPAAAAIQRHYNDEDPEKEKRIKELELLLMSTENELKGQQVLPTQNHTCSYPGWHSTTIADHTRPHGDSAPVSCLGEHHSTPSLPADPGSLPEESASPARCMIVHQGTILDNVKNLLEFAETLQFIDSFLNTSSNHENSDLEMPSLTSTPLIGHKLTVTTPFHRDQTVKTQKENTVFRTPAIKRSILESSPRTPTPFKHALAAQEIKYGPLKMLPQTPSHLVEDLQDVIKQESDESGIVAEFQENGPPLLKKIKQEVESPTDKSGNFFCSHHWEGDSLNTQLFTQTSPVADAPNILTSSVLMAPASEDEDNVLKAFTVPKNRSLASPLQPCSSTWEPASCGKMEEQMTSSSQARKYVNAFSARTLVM

Experiment [6] has as its target Nuclear respiratory factor 1 (Homo sapiens) (UniProt Q16656). In words: ATG_NRF1_CIS: Attagene CIS-FACTORIAL HepG2 Assay for human Nuclear Respiratory Factor 1 (NRF1) Orphan Gene (AID 2282987). As to conditions: HepG2 NRF1 cis-element reporter, Attagene multiplex; actives raise or lower the signal. A digest of the protocol: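 Human hepatoma HepG2 cells carrying transfected promoter-regulated reporter units were incubated with test chemicals for 24 h. Reporter transcripts were measured by RT-PCR plus capillary electrophoresis, and endpoints derived by bidirectional fitting with DMSO as baseline.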

Experiment [7] can be described thus: ATG_NFI_CIS: Attagene CIS-FACTORIAL HepG2 Assay for human Nuclear Factor I (NFI) (AID 2282989). The conditions noted are these: HepG2 cis-regulatory reporter, NFI response element transcription; actives raise or lower the signal. A digest of the protocol: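 Transfected HepG2 liver cells, exposed 24 h, supplied total RNA for oligo(dT) reverse transcription and reporter-specific PCR. Labelled, HpaI-cut fragments were sized by capillary electrophoresis; DMSO set the baseline for bidirectional fitting.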

Experiment [8] deals with Myc proto-oncogene protein (Homo sapiens) (UniProt P01106). In words: ATG_Myc_CIS: Attagene CIS-FACTORIAL HepG2 Assay for human Myelocytomatosis (Myc) Proto-Oncogene Transcription Factor (AID 2282990). The conditions noted are these: HepG2, Attagene cis-reporter transcription factor activity; actives raise or lower the signal. In short, it runs like this: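 Fluorescence intensity of reporter-specific cDNA fragments, separated by capillary electrophoresis, gives the signal. Transfected HepG2 cells carrying cis-promoter reporter constructs are incubated with compound for 24 h; DMSO serves as baseline.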
Chain of Myc proto-oncogene protein (Homo sapiens) (P01106 whole entry, looked up, the tested form may be a part): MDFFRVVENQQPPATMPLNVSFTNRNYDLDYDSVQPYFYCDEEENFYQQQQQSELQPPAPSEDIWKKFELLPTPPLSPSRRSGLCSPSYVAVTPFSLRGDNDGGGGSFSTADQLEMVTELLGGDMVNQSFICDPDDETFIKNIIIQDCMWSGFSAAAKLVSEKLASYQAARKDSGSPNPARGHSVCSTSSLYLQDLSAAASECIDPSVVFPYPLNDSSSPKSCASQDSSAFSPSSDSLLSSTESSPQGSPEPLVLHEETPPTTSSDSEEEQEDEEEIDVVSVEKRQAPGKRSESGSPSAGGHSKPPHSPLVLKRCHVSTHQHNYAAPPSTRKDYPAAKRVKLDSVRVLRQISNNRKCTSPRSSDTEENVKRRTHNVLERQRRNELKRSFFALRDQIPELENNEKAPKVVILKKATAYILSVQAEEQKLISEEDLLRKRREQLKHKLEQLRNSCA

The nature of experiment [9]: ATG_NRF2_ARE_CIS: Attagene CIS-FACTORIAL HepG2 Assay for human Nuclear Factor Erythroid 2 Related Factor 2 (NFR2) response to Antioxidant Response Elements (ARE) (AID 2282992).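 Note: reporter mRNA level measured by RT-PCR and capillary electrophoresis fluorescence.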 As to conditions: HepG2 Attagene ARE/NRF2 reporter, transcription factor activity; actives raise or lower the signal. A digest of the protocol: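 HepG2 cells transiently transfected with multiplexed cis-regulated reporter transcription units measure endogenous transcription factor activity. Reporter mRNA at 24 h is quantified by RT-PCR, fluorescent labelling and capillary electrophoresis, with bidirectional fitting relative to DMSO.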

Experiment [10] can be described thus: ATG_Oct_MLP_CIS: Attagene CIS-FACTORIAL HepG2 Assay for human Octamer-Binding Transcription Factor (Oct) (AID 2282993). As to conditions: HepG2 Attagene cis-factorial Oct reporter, mRNA; actives raise or lower the signal. A digest of the protocol:
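Using HepG2 cells bearing transfected cis-reporter constructs, mRNA induction was read after 24 h by fluorescent RT-PCR and capillary electrophoresis, with DMSO defining baseline for gain- or loss-of-signal fits.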

In experiment [11] the target is Cellular tumor antigen p53 (Homo sapiens) (UniProt P04637). In words: ATG_p53_CIS: Attagene CIS-FACTORIAL HepG2 Assay for human p53 Transcription Factor (AID 2282994). As to conditions: HepG2 p53 cis-element reporter, Attagene mRNA; actives raise or lower the signal. In short, it runs like this: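 HepG2 cells transiently transfected with multiplexed cis-regulated reporter transcription units read endogenous TF activity. After 24 h compound exposure, reporter mRNA was quantified by RT-PCR, fluorescent labelling, HpaI digestion and capillary electrophoresis; bidirectional fits versus DMSO baseline.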
Chain of Cellular tumor antigen p53 (Homo sapiens) (P04637 whole entry, looked up): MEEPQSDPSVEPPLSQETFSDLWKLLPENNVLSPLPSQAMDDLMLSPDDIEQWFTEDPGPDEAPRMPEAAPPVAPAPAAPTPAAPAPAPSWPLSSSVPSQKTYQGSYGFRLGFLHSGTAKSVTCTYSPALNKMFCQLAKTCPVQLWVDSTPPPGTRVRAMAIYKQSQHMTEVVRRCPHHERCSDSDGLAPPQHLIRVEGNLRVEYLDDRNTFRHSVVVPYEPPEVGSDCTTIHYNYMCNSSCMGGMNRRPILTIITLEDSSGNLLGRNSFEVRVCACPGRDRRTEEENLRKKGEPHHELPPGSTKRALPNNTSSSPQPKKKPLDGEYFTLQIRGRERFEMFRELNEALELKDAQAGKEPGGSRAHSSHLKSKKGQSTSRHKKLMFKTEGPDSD

A short description of experiment [12]: BSK_3C_TissueFactor: BioMAP Diversity Plus: 3C Assay for Tissue Factor Biomarker Activity (AID 2282997). The conditions noted are these: BioMAP 3C HUVEC, tissue factor biomarker readout; actives raise or lower the signal. A digest of the protocol:
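Dosing of human umbilical vein endothelial cells preceded a 24 h incubation. Tissue Factor was then read by ELISA, with increases and decreases both scored relative to DMSO controls.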

Experiment [13] in a line: BSK_3C_uPAR: BioMAP Diversity Plus: 3C Assay for Urokinase-type plasminogen activator receptor (uPAR) Biomarker Activity (AID 2282998). The conditions noted are these: BioMAP 3C HUVEC, uPAR biomarker ELISA; actives raise or lower the signal. In short, it runs like this: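 In this endothelial cell-based assay, human umbilical vein primary cells were treated with chemicals and harvested at 24 h. uPAR was quantified using ELISA, with gains or losses fitted relative to DMSO controls.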

The nature of experiment [14]: BSK_3C_VCAM1: BioMAP Diversity Plus: 3C Assay for Vascular cell adhesion molecule 1 (VCAM1) Biomarker Activity (AID 2282999). As to conditions: BioMAP 3C HUVEC, VCAM1 ELISA, cytokine-stimulated; actives raise or lower the signal. In short, it runs like this:
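Human umbilical vein endothelial cells (3C system), biomarker read by ELISA 24 h after dosing; bidirectional fit against DMSO baseline. Cytotoxicity tracked by SRB total-protein staining in parallel cultures at biomarker time.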

Experiment [15] concerns the target Glucocorticoid receptor (Homo sapiens) (UniProt P04150). In words: ATG_GR_TRANS: Attagene TRANS-FACTORIAL HepG2 Assay for human Glucocorticoid Receptor (GR) (AID 2282978; active = hit-call score of the fitted dose curve at least 0.9, where 1 is the maximum;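 note: activators score as hits since higher reporter transcript over DMSO is fitted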). As to conditions: HepG2 Attagene TRANS GR reporter, mRNA transcription. In short, it runs like this: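 Multiplexed TRANS reporter system, HepG2; 24 h exposure; RNA → oligo(dT) RT → reporter-specific PCR → 6-FAM primer extension → HpaI cut → CE fluorescence. Gain-of-signal vs DMSO.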

Experiment [16] deals with Hepatocyte nuclear factor 4-alpha (Homo sapiens) (UniProt P41235). In words: ATG_HNF4a_TRANS: Attagene TRANS-FACTORIAL HepG2 Assay for human Hepatocyte Nuclear Factor 4 alpha (HNF4a) (AID 2282982; active = hit-call score of the fitted dose curve at least 0.9, where 1 is the maximum). The conditions noted are these: HepG2 HNF4a transactivation reporter, mRNA readout. A digest of the protocol:
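HepG2 cells transiently transfected with HNF4a-Gal4 chimera and GAL4-UAS reporter units, dosed for 24 h. Reporter mRNA measured by RT-PCR, fluorescent primer extension and capillary electrophoresis; gain-of-signal fitted relative to DMSO.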

Experiment [17] in a line: ATG_NF_kB_CIS: Attagene CIS-FACTORIAL HepG2 Assay for human Nuclear Factor Kappa B (NF-kB) (AID 2282991). The conditions noted are these: HepG2 Attagene cis-factorial NF-kB reporter mRNA; actives raise or lower the signal. A digest of the protocol:
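Multiplexed cis-reporter assay in transiently transfected HepG2. 24 h treatment; RNA isolated, RT-PCR, labelled fragments resolved by CE. DMSO baseline.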

For experiment [18], the target named is Bile acid receptor (Homo sapiens) (UniProt Q96RI1). In words: ATG_FXR_TRANS: Attagene TRANS-FACTORIAL HepG2 Assay for Farnesoid X Receptor (FXR) (AID 2282979; active = hit-call score of the fitted dose curve at least 0.9, where 1 is the maximum;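 note: hits raise reporter mRNA above DMSO so AC50 marks FXR activation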). The conditions noted are these: HepG2 Attagene TRANS FXR-GAL4 reporter transcription. In short, it runs like this:
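Reporter transcripts from transfected HepG2 cells were measured 24 h after dosing, using RT-PCR with capillary electrophoresis of 6-FAM-labelled fragments. The read-out reflects activity of exogenous FXR-Gal4 chimera on GAL4-UAS units, with induction relative to DMSO.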

Experiment [19] concerns the target Nuclear receptor subfamily 4 group A member 2 (Homo sapiens) (UniProt P43354). In words: ATG_NURR1_TRANS: Attagene TRANS-FACTORIAL HepG2 Assay for human Nuclear Receptor Related Protein 1 (NURR1) (AID 2282985; active = hit-call score of the fitted dose curve at least 0.9, where 1 is the maximum). As to conditions: HepG2 Attagene TRANS reporter, mRNA readout. In short, it runs like this: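 HepG2 cells transiently transfected with NURR1-Gal4 chimera and GAL4-UAS reporter units; after 24 hr compound exposure, reporter mRNA quantified by RT-PCR and capillary electrophoresis; gain of signal fitted against DMSO.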

Chain of Oxysterols receptor LXR-alpha (Homo sapiens) (Q13133 whole entry, looked up, the tested form may be a part): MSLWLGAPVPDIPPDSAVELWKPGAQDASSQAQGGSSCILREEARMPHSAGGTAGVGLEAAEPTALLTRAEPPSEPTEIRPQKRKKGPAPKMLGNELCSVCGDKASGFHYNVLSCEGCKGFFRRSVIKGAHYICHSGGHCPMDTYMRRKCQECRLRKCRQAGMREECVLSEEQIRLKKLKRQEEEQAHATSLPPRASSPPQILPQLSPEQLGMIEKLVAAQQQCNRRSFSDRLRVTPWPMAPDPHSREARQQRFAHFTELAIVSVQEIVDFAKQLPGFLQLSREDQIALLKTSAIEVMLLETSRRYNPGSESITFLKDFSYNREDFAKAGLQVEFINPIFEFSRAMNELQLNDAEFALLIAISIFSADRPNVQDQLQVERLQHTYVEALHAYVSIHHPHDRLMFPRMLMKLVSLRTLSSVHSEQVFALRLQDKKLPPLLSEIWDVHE
Chain of Nuclear respiratory factor 1 (Homo sapiens) (Q16656 whole entry, looked up): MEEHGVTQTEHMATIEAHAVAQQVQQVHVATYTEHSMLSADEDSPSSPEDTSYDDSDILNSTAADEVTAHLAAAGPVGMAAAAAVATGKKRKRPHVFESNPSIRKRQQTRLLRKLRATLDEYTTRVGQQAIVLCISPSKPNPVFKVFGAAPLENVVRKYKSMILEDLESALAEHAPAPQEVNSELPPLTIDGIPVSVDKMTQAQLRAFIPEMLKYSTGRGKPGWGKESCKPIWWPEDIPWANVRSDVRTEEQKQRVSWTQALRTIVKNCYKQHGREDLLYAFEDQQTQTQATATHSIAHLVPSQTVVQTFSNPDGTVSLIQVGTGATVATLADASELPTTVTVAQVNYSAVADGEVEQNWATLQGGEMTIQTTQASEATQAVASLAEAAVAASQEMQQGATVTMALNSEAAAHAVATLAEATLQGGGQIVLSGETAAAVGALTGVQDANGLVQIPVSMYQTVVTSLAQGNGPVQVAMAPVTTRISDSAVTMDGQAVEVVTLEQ
Chain of Hepatocyte nuclear factor 4-alpha (Homo sapiens) (P41235 whole entry, looked up, the tested form may be a part): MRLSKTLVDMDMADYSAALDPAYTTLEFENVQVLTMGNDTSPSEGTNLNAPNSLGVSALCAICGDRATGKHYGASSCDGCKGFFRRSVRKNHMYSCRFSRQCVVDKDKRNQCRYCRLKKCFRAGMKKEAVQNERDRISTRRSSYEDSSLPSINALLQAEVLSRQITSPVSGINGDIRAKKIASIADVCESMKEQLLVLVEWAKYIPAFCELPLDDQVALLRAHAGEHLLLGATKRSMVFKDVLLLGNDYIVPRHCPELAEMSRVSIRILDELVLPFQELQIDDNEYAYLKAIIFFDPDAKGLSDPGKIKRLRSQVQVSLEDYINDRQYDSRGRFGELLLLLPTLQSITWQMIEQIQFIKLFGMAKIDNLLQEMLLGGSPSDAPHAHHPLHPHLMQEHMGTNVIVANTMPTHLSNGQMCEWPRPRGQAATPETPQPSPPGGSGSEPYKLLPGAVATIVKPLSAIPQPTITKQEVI
Chain of Glucocorticoid receptor (Homo sapiens) (P04150 whole entry, looked up): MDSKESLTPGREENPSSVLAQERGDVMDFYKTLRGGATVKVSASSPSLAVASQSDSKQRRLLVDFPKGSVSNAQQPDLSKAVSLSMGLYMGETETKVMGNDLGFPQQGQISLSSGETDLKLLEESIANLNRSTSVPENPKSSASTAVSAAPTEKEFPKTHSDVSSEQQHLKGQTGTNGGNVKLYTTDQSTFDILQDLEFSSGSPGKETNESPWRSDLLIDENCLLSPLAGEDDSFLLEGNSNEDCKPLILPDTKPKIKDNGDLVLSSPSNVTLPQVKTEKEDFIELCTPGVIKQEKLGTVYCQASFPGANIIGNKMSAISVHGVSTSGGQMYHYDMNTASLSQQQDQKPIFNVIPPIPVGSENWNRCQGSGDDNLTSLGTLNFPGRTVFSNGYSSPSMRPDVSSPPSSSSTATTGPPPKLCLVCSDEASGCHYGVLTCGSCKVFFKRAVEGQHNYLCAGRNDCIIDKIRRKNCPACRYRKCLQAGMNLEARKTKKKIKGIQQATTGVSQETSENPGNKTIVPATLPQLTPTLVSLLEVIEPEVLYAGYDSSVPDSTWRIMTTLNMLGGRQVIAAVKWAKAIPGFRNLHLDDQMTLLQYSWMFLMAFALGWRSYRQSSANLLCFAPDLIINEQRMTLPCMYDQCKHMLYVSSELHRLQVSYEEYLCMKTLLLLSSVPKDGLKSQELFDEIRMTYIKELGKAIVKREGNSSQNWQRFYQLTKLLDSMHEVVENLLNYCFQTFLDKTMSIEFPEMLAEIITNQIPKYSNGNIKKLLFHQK
Chain of Bile acid receptor (Homo sapiens) (Q96RI1 whole entry, looked up, the tested form may be a part): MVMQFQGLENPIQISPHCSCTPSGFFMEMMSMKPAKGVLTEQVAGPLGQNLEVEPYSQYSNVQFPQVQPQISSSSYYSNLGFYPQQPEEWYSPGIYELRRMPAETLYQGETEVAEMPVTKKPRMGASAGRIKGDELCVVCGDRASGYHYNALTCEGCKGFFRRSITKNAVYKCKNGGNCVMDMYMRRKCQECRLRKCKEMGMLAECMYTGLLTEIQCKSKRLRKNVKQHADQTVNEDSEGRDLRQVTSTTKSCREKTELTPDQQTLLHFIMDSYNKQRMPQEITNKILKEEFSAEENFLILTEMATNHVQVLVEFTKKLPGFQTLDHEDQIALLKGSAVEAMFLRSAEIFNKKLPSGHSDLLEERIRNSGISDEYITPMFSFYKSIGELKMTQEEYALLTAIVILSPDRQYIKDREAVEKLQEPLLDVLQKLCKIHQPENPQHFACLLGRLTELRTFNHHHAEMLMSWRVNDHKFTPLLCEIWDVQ

With `COP(=S)(OC)SCn1nnc2ccccc2c1=O`, the call in experiment [1], in [2], in experiment [3], in experiment [4], in experiment [5] and in experiment [6] was inactive. For the same compound, the result in experiment [7], in experiment [8], in [11], in experiment [12], in [13] and in experiment [14] was inactive. Besides, the AC50 was 25.1 µM (active) in experiment [9] and 12.8 µM (active) in [10].

As to `CC(C)(C)C(=O)C(Oc1ccc(Cl)cc1)n1cncn1` (centres undefined), the compound was classed as inactive in experiment [1], in [15], in experiment [3], in experiment [4], in experiment [16] and in experiment [5]. In addition, the result in [6], in experiment [7], in [8], in experiment [17], in [11] and in experiment [12] was inactive. The result in experiment [13] and in [14] was inactive. The AC50 in experiment [9] is 20.3 µM (active); in experiment [10], 19.4 µM (active).

In the case of `CCOc1cc(C(C)(C)C)ccc1C1COC(c2c(F)cccc2F)=N1` (centres undefined), the compound was called inactive in experiment [16], in experiment [5], in experiment [6], in experiment [7], in experiment [8] and in experiment [17]. In addition, the AC50 in experiment [9] was 1.62 µM (active); in experiment [10], 0.581 µM (active); in [12], 37 µM (active); in experiment [13], 29.7 µM (active); in [14] it was 28 µM (active).

Regarding `COP(=S)(OC)Oc1ccc([N+](=O)[O-])c(C)c1`, the call in experiment [2], in experiment [15], in experiment [18], in [3], in [4] and in experiment [16] was inactive. Moreover, the call in experiment [19], in [5], in [6], in [7], in [8] and in experiment [11] was inactive. The outcome in experiment [12] and in experiment [14] was inactive. Moreover, the figures for the AC50 in experiment [9], in experiment [10] and in experiment [13] were 19.1 µM (active), 50 µM (active) and 15.6 µM (active), respectively.

For the compound `C=CCOC(=O)C(C)(C)OC(=O)c1cc(-n2c(=O)cc(C(F)(F)F)n(C)c2=O)ccc1Cl`, the outcome in experiment [4], in experiment [5], in [6], in experiment [7], in experiment [8] and in experiment [10] was inactive. The result in [11], in experiment [12] and in experiment [14] was inactive. Further, the AC50 in experiment [9] is 21.9 µM (active); in [13], 2.18 µM (active).
